# Assay results as given in PubChem BioAssay AID1347417 (National Center for Advancing Translational Sciences (NCATS), 2020).
# The whole screen tested about 120,000 compounds, of which about 5,300 (4.4%) were called active. Inconclusive results (about 22%) are left out. What follows is part of a selection rich in actives, with near analogues and random picks from the rest. Unmarked numbers belong to inactive results. The call rests on the fitted dose curve; in most records, active means well fitted inhibition curve with a large enough effect; inconclusive means small, poorly fitted or top-dose-only effect; inactive means no such curve, though single readings can be large or run the other way.
# Assay: qHTS Primary assay for Inhibitors of Plasmodium falciparum Dd2 growth in vitro; further: nearly all actives have a fitted effect of over 65% in size;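 on activity, negative = inhibition: plate controls were DMSO vehicle for no effect and reference drug for full effect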
# Conditions: P. falciparum Dd2 growth, SYBR Green, 72 h; series mostly up to 28.9 µM; activity, negative = inhibition: at the top concentration
# Outline: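 Readout: SYBR Green fluorescence, 485 nm excitation, 535 nm emission, after ~16 h lysis at 37C. Before that, Dd2-infected red cells (2.5% hematocrit) grew 72 h with compound, 29 uM top final concentration.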
# Potency means the concentration at half of the fitted maximal effect.
SMILES,"activity, negative = inhibition",outcome,Potency
O=C(c1ccc2cc[nH]c2c1)N1CCCN(c2cc(-c3ccc(Cl)cc3)[nH]n2)CC1,–,inactive,–
CCc1noc(C)c1C(=O)N1CC[C@@H](NC(=O)c2ccccn2)[C@H](O)C1,4.75%,–,–
COC(=O)c1ccc(NC(=O)c2cnn(-c3ccc(Cl)cc3)c2C2CCN(C(=O)OC(C)(C)C)CC2)cc1,–,–,7.94 µM (active)
Cc1ccc(NC(=O)N2CC[C@H]3C(=O)NCCCCCN(Cc4cccnc4)[C@@H]3C2)cc1C,–,–,8.91 µM (active)
Cc1cc(C)cc(C(=O)N2CC(c3nnc(-c4ccncc4)o3)C3(CCOCC3)C2)c1 (centres undefined),-28.2%,–,–
O=Cc1cccc(N2CCN(C(=O)N3CCCC3)CC2=O)c1,-15.5%,–,–
Fc1ccc(CNC2(Cc3cc(-c4ccc(F)cc4)on3)COC2)cc1,–,inactive,–
Cc1ccc2c(C)c(C(=O)N3CCCn4cncc4C3)oc2c1,-21.1%,–,–
COc1cc(Nc2nc(-c3ccc(OC)c(OC)c3)nc3ccccc23)cc(OC)c1,–,–,8.91 µM (active)
COc1cc(CNCc2ccc(C)c(F)c2F)ccc1OCC(O)CN1CCC(O)CC1 (centres undefined),-45.4%,–,–
O=C(c1ccccc1)N1Cc2ccccc2NC(=O)C12CCNCC2,11.4%,–,–
CCn1cc(S(=O)(=O)N2CC[C@H]3C(=O)NCCCCCCN(Cc4ccncc4)[C@@H]3C2)cn1,-2.45%,–,–
Cc1ccccc1NC(=O)CCOc1ccccc1,-14.8%,–,–
Cc1ccc(NC(=O)c2cc3n(n2)CC(c2ccc4c(c2)OCO4)OC3)cc1C (centres undefined),-22.5%,–,–
O=C(N1CCCC(Cc2nc(C3CCOCC3)no2)C1)C1(c2ccccc2)CC1 (centres undefined),–,inactive,–
COc1ccc(-c2ccc3ncc(Nc4ccc(C(F)(F)F)cc4)n3n2)cn1,–,inactive [at 44.1 µM],–
O=C(c1cccs1)N1CC(Oc2ccc(-c3nc(-c4ccccc4)no3)cc2)C1,8.59% [at 5.79 µM],–,–
CC1(C)[C@H](Cc2cc(-c3ccccc3)on2)C[C@@H]1NS(C)(=O)=O,–,inactive [at 44.1 µM],–
COc1ccc(-c2cnc3n2CC(C(=O)NCCCN2CCCC2=O)CC3)cc1 (centres undefined),-11.1%,–,–
COc1ccc(-c2nc(C(C)C)nc3c2CCN([S+](=O)([O-])c2cccc(C(F)(F)F)c2)CC3)cc1,–,–,7.08 µM (active)
CC(C)c1ccc(C2CC(=O)N3CN(C4CCCCC4)CSC3=C2C#N)cc1 (centres undefined),–,–,11.2 µM (active)
O=C(CN1C(=O)C(c2ccccc2)=NC12CCCC2)N1CCN(c2ccccc2)CC1,32.9%,–,–
COc1ccc(CN2C[C@H]3CN(Cc4ccccc4)CCN3C2=O)cc1,–,inactive [at 44.1 µM],–
COCCC1(NS(C)(=O)=O)CCN(C(=O)c2ccc(C#N)cc2)CC1,-5.57%,–,–

SMILES,"activity, negative = inhibition",outcome,Potency
COc1ccccc1-c1cnc(NC(=O)c2ccc(Cl)cc2)c2c1CCO2,6.83% [at 44.1 µM],–,–
COc1ccc(-c2noc(CC3CCN(C(=O)Cc4ccc(OC)c(OC)c4)CC3)n2)cc1,–,–,11.2 µM (active)
O=C(NCc1ccc(F)cc1)c1nc(-c2ccccc2)c2ccccn12,–,–,11.2 µM (active)
CCCNC(=O)c1ccc2c(c1)ncn2-c1ccc(C)cc1C,–,–,11.2 µM (active)
Cc1c(Cl)cccc1NC(=O)C1CCCN(C(=O)c2cnn(-c3ccccc3)c2-n2cccc2)C1 (centres undefined),–,inactive,–
CCOc1ccccc1CNC(=O)c1ccc(-n2c(C)cc3c2CCC(C)C3)cc1 (centres undefined),–,–,12.6 µM (active)
COc1ccc(Nc2ccc3c(n2)CN(Cc2ccccc2C)C(=O)CO3)cn1,-2.87% [at 44.1 µM],–,–
Cc1noc2c(-c3cccc(CO)c3)cc(-c3ccccc3)nc12,14.6% [at 44.1 µM],–,–
Cc1cc(Cn2cc3c4c(cccc42)[C@H](CC(C)C)N[C@H](C(=O)N2CCCCCC2)C3)no1,-18.5%,–,–
CC(=O)NCC(=O)N1Cc2ccccc2CC2(CCCN2Cc2cccnc2)C1 (centres undefined),21.7%,–,–
CC1=C[C@@H](CN2CCC(O)CC2)[C@H](C(C)C)C[C@H]1Cc1nnc(-c2ccccc2F)o1,–,–,8.91 µM (active)
CCCC(c1cccs1)n1cc(-c2cncnc2)nn1 (centres undefined),–,inactive,–
COc1ccccc1C(=O)N1CCC(n2cnnc2C2CC2)CC1,8.5%,–,–
Cc1cc(F)ccc1NC(=O)CCC1CCCN(C(=O)c2ccc(Cl)s2)C1 (centres undefined),–,inactive,–
CCN(CCCNC(=O)c1cc2cc3cc(OC)ccc3nc2s1)c1ccccc1,-5.94%,–,–
CCC1(N2CCN(C(=O)c3ccc(C(F)(F)F)s3)CC2)CCN(C(=O)NC)C1 (centres undefined),–,inactive,–
O=C(CC1COCCN1)NCCc1nc(-c2ccccn2)no1 (centres undefined),2.23%,–,–
CCOc1ccccc1NC(=O)C1=C(C)Nc2ncnn2C1c1ccc(NC(C)=O)cc1 (centres undefined),22.7%,–,–
O=C1CC(c2noc(-c3ccc(F)c(Cl)c3)n2)CN1c1ccc(F)cc1 (centres undefined),28.5%,–,–
CN(C)C[C@@H]1CN(C)C[C@H]1NS(=O)(=O)c1cccc(C(F)(F)F)c1,–,–,3.55 µM (active)
O=C1CC(c2ccccc2)N(Cc2cn[nH]c2-c2ccc(F)cc2)CCCCCN1 (centres undefined),–,–,8.91 µM (active)
CS(=O)(=O)N(C1CCOCC1)C1CCN(C(=O)CC2CCCC2)CC1,36.5%,–,–
Cc1nn2c(c1-c1ccccc1N1CCCC1)N(C(=O)c1ccn(C)n1)CCC2,–,inactive [at 44.1 µM],–
O=C(NC1CC(=O)N(Cc2ccccc2C(F)(F)F)C1)c1ccc[n+]([O-])c1 (centres undefined),–,inactive,–

SMILES,"activity, negative = inhibition",outcome,Potency
COc1ccc(CN2CCC3(CC2)Cc2ccccc2CNC3=O)cn1,2.24%,–,–
COc1ccc(-c2noc(CC3CCN(C(=O)Cc4ccc(C)cc4)CC3)n2)cc1,-16%,–,–
COc1cccc(NC(=O)Nc2ccc3c(c2)N(C)C(=O)c2ccccc2S3)c1,–,–,12.6 µM (active)
COc1ccc(Nc2cc3c(nc2-c2ccccc2)nc(C(=O)NCCN(C)C)n3C)cn1,-23.9%,–,–
COc1ccc(-c2c(C)c3ccc(O)c(CN4CCCC4)c3oc2=O)cc1OC,-20.1%,–,–
CN1C(=O)c2cccn2CC1C(=O)N1CCc2ccccc21 (centres undefined),-23.7%,–,–
c1cncc(CNc2cc(-c3cnc4ccccc4n3)c3cc[nH]c3n2)c1,–,–,3.98 µM (active)
COc1ccc(-c2nc(CN3CCC(C(=O)NCc4ccccc4)CC3)c(C)o2)cc1OC,-4.44%,–,–
O=C(NCCC1CCN(C(=O)Nc2cc(F)ccc2F)CC1)c1cc(F)ccc1F,–,inactive,–
Cc1ccccc1CNC(=O)c1ccc2c(c1)N(C)C1CCCCN1C2=O (centres undefined),–,–,4.47 µM (active)
CCn1cnnc1CC1CCN(C(=O)C2CCN(Cc3nc(-c4cccc(C)c4)oc3C)CC2)CC1,–,–,3.16 µM (active)
O=C(Nc1cccnc1)N[C@@H]1C[C@H](CO)[C@@H](O)[C@H]1O,15.7% [at 44.1 µM],–,–
O=C(c1cccc(OC2CN(Cc3nccs3)C2)c1)N1CCOCC1,–,–,2.51 µM (active)
CC1=C(c2ccc(Cl)cc2)S(=O)(=O)N=C1N1CCN(c2cc(C)ccc2C)CC1,–,inactive,–
O=C(NC1CCN(c2cc(-c3ccc(Cl)cc3)[nH]n2)CC1)c1ccccc1F,-19.1%,–,–
Cc1c(Cl)cccc1NC(=O)C1CCCN(c2ncnc3onc(C)c23)C1 (centres undefined),–,inactive,–
Cc1nc2ncccn2c1C(=O)N[C@@H]1CCOC[C@H]1Oc1ccccn1,-3.97%,–,–
O=C(NCc1ccccc1)c1cnc2n1CCN(Cc1c[nH]c3ccccc13)CC2,–,inactive,–
COCCOc1ccnc(-c2noc([C@@H]3CCCN3Cc3ccc(Cl)cc3)n2)c1,–,–,3.98 µM (active)
CC(=O)NC[C@@H]1C=C(C)[C@H](CC(=O)N2CCCC2)C[C@H]1C(C)C,–,inactive [at 44.1 µM],–
Cc1ccc(OCCSc2nc3ccc(NC(=O)COc4ccc(C)cc4)cc3s2)cc1,5.02%,–,–
Clc1ccccc1C1(c2ccnc(NCCn3cccn3)n2)CCNCC1,-4.47%,–,–
CCN(CCCNC(=O)Cn1ncc2c([nH]c3ccccc32)c1=O)c1cccc(C)c1,-14.7%,–,–
Cc1ccc(NC(=O)N2CCC(OC3CCN(S(C)(=O)=O)CC3)CC2)cc1F,–,–,0.447 µM (active)

SMILES,"activity, negative = inhibition",outcome,Potency
O=C(NCCN1CCCCC1)C1Cn2cccc2C(=O)N1Cc1ccccc1 (centres undefined),–,inactive,–
CCC[S+](=O)([O-])NC1CCN(C(=O)N2CC3CC(C2)[C@H]2CCCC(=O)N2C3)CC1 (some centres undefined),-12.6%,–,–
Cn1ncc(N2CCC(C(=O)N3CC=C(c4ccccc4)CC3)C2)cc1=O (centres undefined),–,inactive,–
COc1ccccc1N1CCN(C(=O)c2ccccc2-c2ncc[nH]2)CC1=O,5.23%,–,–
O=[S+]([O-])(Nc1cccnc1)c1ccc2c(c1)OCCN(Cc1ccc(F)cc1)C2,–,inactive,–
COc1cc(C(=O)Nc2ccc(-n3c(C)nc4ccccc4c3=O)cc2)cc(OC)c1OC,-5.62%,–,–
COc1ccc(CCC(=O)N2CCC(Cc3nncn3C(C)C)C2)cc1 (centres undefined),-17.8%,–,–
CCc1cc(=O)n(CC(=O)Nc2ccc(OC)c(OC)c2)c(N2CCOCC2)n1,–,inactive,–
Cc1ccccc1-c1ccc(C(=O)NCCCn2ccnc2C(C)C)cn1,-12.5%,–,–
O=C(c1cccc(Cl)c1)N1CCc2nc(C3CC3)nc(-c3ccc(Cl)cc3)c2C1,-12.8%,–,–
CC(C)(C)OC(=O)N1CCC(c2c(C(=O)NCCc3ccsc3)cnn2-c2ccc(F)cc2F)CC1,–,–,8.91 µM (active)
O=C(Cn1ccn2nc(-c3ccc(F)cc3)c(CO)c2c1=O)NCCC1=CCCCC1,5.48%,–,–
CN1CCN(Cc2ccc(Nc3ncc(-c4cccnc4)c4c3OCC4)cc2)CC1,–,–,10 µM (active)
O=C1CN(Cc2cc3cc4c(cc3[nH]c2=O)OCO4)CCCN1,-6.4%,–,–
COC(=O)c1ccc(NC(=O)c2cccc3c2C(=O)N(C2CCCCC2)C3)cc1,16.6%,–,–
CO[C@H]1C(=O)N(C2CCN(C(=O)c3ccncc3)CC2)[C@H]1c1ccncc1,16.9%,–,–
N#Cc1cccc(C(=O)NC2CCN(c3cc(-c4ccc(Cl)cc4)[nH]n3)C2)c1 (centres undefined),-18.8%,–,–
Cc1ccccc1C(=O)N[C@@H]1CN(c2ncccn2)C[C@H]1CO,15.2%,–,–
CC#CCn1cc2c3c(cccc31)[C@H](CC(C)C)N[C@H](C(=O)NCc1ccccc1OC)C2,-14.8%,–,–
Cc1ccc2nc3n(c2c1)[C@@H](CNC(=O)c1ccc(C#N)cc1)COC3,–,inactive [at 44.1 µM],–
O=C(c1ccccc1)N1CCC2(CC1)C(=O)NCN2C(=O)CCCN1CCCC1,-16.4%,–,–
Cc1nn(CC(=O)O)c(=O)c2nc(C(C)C)sc12,37%,–,–
